These results are taken from the supplement of paper PMC3898565.

± gives the uncertainty stated by the source.

For this experiment, the system named is U87. Nature of the experiment: cell viability relative to vehicle control; higher = less growth inhibition (less active). Particulars: 10 µM; 72 h.
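Note: viable cell number estimated from Alamar Blue fluorescence read at 560/90, part of a single-dose primary screen of an FDA-approved drug library.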

On to `O=C1CN2Cc3c(ccc(Cl)c3Cl)N=C2N1`, for which the cell viability turned out to be 103 ± 2.1%. For `CC[C@H]1OC(=O)[C@H](C)C(=O)[C@H](C)[C@@H](O[C@@H]2O[C@H](C)C[C@H](N(C)C)[C@H]2O)[C@](C)(OC)C[C@@H](C)C(=O)[C@H](C)[C@H]2N(CCCCn3cnc(-c4cccnc4)c3)C(=O)O[C@]12C` the value was 103.4 ± 0.35%. Consider `CN(C)CCN(Cc1ccccc1)c1ccccn1`, for which the cell viability was 96.4 ± 2.6%. For the compound `CC(N/C(=N\C#N)Nc1ccncc1)C(C)(C)C` (configuration not stated) [Pinacidil monohydrate], the cell viability worked out at 105 ± 1.1%. Consider `CS(=O)(=O)c1ccc(C2=C(c3ccccc3)C(=O)OC2)cc1`, for which the cell viability was determined as 107.7 ± 0.87%. Next, `O=C(O)C[C@H](O)C[C@H](O)/C=C/c1c(C2CC2)nc2ccccc2c1-c1ccc(F)cc1`: 28.6 ± 3.1%. For `CCC(=O)O[C@]1(C(=O)SCF)[C@H](C)C[C@H]2[C@@H]3C[C@H](F)C4=CC(=O)C=C[C@]4(C)[C@@]3(F)[C@@H](O)C[C@@]21C` the value was 105 ± 2.2%.

For `CCN1CCC[C@H]1CNC(=O)c1cc(S(N)(=O)=O)ccc1OC`, the cell viability stood at 102 ± 3.2%. Consider `Clc1cccc(Cl)c1NC1=NCCN1`, for which the cell viability was determined as 108 ± 2.8%. Consider `O=C1c2c(O)cc(O)cc2O[C@H](c2ccc(O)c(O)c2)[C@H]1O` (racemic), for which the cell viability worked out at 85.3 ± 2.2%. Consider `CC1(C)S[C@@H]2[C@H](/N=C/N3CCCCCC3)C(=O)N2[C@H]1C(=O)O`, for which the cell viability was 104 ± 2.1%.

As to `CN(C)CCc1c[nH]c2ccc(C[C@H]3COC(=O)N3)cc12` [Zolmitriptan], the cell viability worked out at 105 ± 1.6%.

For `COc1ccc2c3c1O[C@H]1C[C@@H](O)C=C[C@@]31CCN(C)C2` [Galanthamine], the cell viability was determined as 100 ± 0.85%. For `COc1cc2nc(N(C)CCCNC(=O)C3CCCO3)nc(N)c2cc1OC` (configuration not stated) the value was 101 ± 1.4%; for `CC(=O)NCCCCCCNC(C)=O`, 103.9 ± 0.65%. Consider `O=C1c2cccc3c2[C@H](CCC3)CN1[C@@H]1CN2CCC1CC2`, for which the cell viability was 84.3 ± 1.7%. Take `CNCC[C@@H](Oc1ccccc1C)c1ccccc1`: the cell viability worked out at 108.2 ± 1%. For `Cc1[nH]c(=O)c(C#N)cc1-c1ccncc1` the value was 109 ± 2.6%.

For `CC(C(O)c1ccc(O)cc1)N1CCC(Cc2ccccc2)CC1` (configuration not stated) [Ifenprodil], the cell viability worked out at 99.5 ± 1.3%.

As for `COc1cc(-c2ccc(=O)[nH]n2)ccc1OC(F)F`, the cell viability was determined as 111 ± 3.7%. As for `CN1CCC(=C2c3ccccc3CCc3sccc32)CC1` [Pizotyline], the cell viability came to 94.7 ± 13%. Take `CNCC[C@H](Oc1cccc2ccccc12)c1cccs1`: the cell viability is 101 ± 4.5%.

Regarding `O=c1c(-c2ccccc2)c1-c1ccccc1` [diphenylcyclopropenone], the cell viability came out at 77.4 ± 6.9%. In the case of `CN1CC(=O)N2[C@H](c3ccc4c(c3)OCO4)c3[nH]c4ccccc4c3C[C@@H]2C1=O`, the cell viability was found to be 107 ± 1.3%. As to `O=C1CC[C@@H](C(=O)N2CSC[C@H]2C(=O)O)N1`, the cell viability amounted to 99.4 ± 1.6%. For `CCN1CCCC1CNC(=O)c1cc(S(=O)(=O)CC)c(N)cc1OC` (configuration not stated) [Amisulpride] the value was 101.2 ± 0.96%. As for `OCc1cc(C(O)CNCCCCCCOCCCCc2ccccc2)ccc1O` (configuration not stated) [Salmeterol], the cell viability is 106 ± 1.1%. With `CSc1nc2cc(Cl)c(Oc3cccc(Cl)c3Cl)cc2[nH]1`, the cell viability amounted to 103 ± 2.5%. Regarding `OC[C@H]1O[C@@H](Oc2cc(O)cc(/C=C/c3ccc(O)cc3)c2)[C@H](O)[C@@H](O)[C@@H]1O`, the cell viability was found to be 99.7 ± 3.1%. Next, `CCOC(=O)O[C@]1(C(=O)OCCl)CC[C@H]2[C@@H]3CCC4=CC(=O)C=C[C@]4(C)[C@H]3[C@@H](O)C[C@@]21C`: 104 ± 1.4%; `Cc1cccc(Nc2ccncc2S(=O)(=O)NC(=O)NC(C)C)c1`: 124 ± 2.1%. In the case of `Cc1ncc([N+](=O)[O-])n1CC(O)CCl` (configuration not stated), the cell viability amounted to 91.08 ± 0.44%. With `CCCN[C@H]1CCc2nc(N)sc2C1`, the cell viability was 105 ± 1.9%. Next, `CC(=O)O[C@@]12CO[C@@H]1C[C@H](O)[C@@]1(C)C(=O)[C@H](O)C3=C(C)[C@@H](OC(=O)[C@H](O)[C@@H](NC(=O)OC(C)(C)C)c4ccccc4)C[C@@](O)([C@@H](OC(=O)c4ccccc4)[C@H]21)C3(C)C`: 45.2 ± 1.5%.

As for `Cc1ccnc2c1NC(=O)c1cccnc1N2C1CC1` [Viramune], the cell viability was 107 ± 3.4%. Next, `CC(=O)CCCCn1c(=O)c2c(ncn2C)n(C)c1=O` [Pentoxifylline]: 101.9 ± 0.75%; `CO[C@@H]1[C@@H](O[C@@H]2O[C@H](C)[C@@H](O[C@H]3C[C@@](C)(O)[C@@H](OC(=O)CC(C)C)[C@H](C)O3)[C@H](N(C)C)[C@H]2O)[C@@H](CC=O)C[C@@H](C)[C@@H](O)/C=C/C=C/C[C@@H](C)OC(=O)C[C@H]1O`: 102 ± 2.2%.

For orientation: cell viability means a read-out of living cells in per cent, often relative to untreated cells.
